# Compound activity deposited in PubChem by National Center for Advancing Translational Sciences (NCATS).
# A selection: hits, their analogues and other compounds. The true share with any hit is near 8.3%.
# Gal4-VP16 FLuc = VP16 counterscreen qHTS for inhibitors of ROR gamma transcriptional activity. Drosophila S2 Gal4-VP16 UAS-luciferase, luminescence, 20 h. Potency, µM (highest dose often 53.6 µM), inactives show at the highest dose activity, negative = inhibition, actives largely listed as inhibitors. actives 3.5% (n = 310,000);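 further: Gal4-VP16 expression switched on by copper sulfate through the metallothionein promoter; potency means the concentration at half of the fitted maximal effect; on the % scale 0 is the no-effect control and ±100 the full control effect; nearly all actives have a fitted effect of over 50% in size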
# RORg inh = qHTS for inhibitors of ROR gamma transcriptional activity. Nuclear receptor ROR-gamma (Mus musculus), P51450. Drosophila S2 Gal4-RORgamma UAS-luciferase reporter, 20 h. actives 5.4% (n = 310,000). Potency, µM (doses to about 53.6 µM), for inactives: top-dose activity change, negative = inhibition, hits mostly inhibitors; further: potency means the concentration at half of the fitted maximal effect; on the % scale 0 is the no-effect control and ±100 the full control effect; nearly all actives have a fitted effect of over 60% in size
# Target sequence (P51450 whole entry, looked up, the tested form may be a part): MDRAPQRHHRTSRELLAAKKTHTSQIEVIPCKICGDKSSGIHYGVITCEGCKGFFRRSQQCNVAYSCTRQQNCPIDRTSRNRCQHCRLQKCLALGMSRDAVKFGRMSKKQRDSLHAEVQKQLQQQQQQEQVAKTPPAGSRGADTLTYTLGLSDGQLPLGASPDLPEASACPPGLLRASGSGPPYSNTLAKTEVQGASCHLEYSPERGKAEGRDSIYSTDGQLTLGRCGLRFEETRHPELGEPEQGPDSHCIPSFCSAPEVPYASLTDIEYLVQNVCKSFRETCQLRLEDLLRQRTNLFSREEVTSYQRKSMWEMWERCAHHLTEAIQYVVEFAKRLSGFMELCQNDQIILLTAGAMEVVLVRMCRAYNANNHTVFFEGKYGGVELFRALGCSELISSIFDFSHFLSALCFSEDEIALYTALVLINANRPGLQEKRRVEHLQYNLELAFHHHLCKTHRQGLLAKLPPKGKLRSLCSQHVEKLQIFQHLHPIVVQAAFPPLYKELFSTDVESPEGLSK
#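 Compounds are pin-transferred onto Drosophila Schneider cells expressing a copper-inducible Gal4–ROR gamma transactivation domain fusion. After 1 hr, copper sulfate is added to 700 uM final; luciferase is read 20 hr later.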
# Chronic BCR inh = qHTS Assay to Find Inhibitors of Chronic Active B-Cell Receptor Signaling; AID 493014, 2011; Potency, µM (titrated, usually from 46.1 µM), for the others: at the highest dose activity change, negative = inhibition, usual class: inhibitors; ABC-DLBCL IkBa-CBG/CBR reporter, luminescence ratio, 4 h; actives 0.05% (n = 340,000); active means well fitted inhibition curve with a large enough effect in the signal ratio, with a control signal flat, not every such curve was filed as active; inconclusive means small, poorly fitted or top-dose-only effect, or effect the other way, or a change in a side signal; the % refers to the signal ratio;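 further: potency means the concentration at half of the fitted maximal effect; plate controls were basal doxycycline-induced cells for no effect and cells given 10 µM MG132 for full effect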
#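 Concentration-response series (up to 46 uM) were applied to TMD8 dual-reporter cells for 4 h at 37C with doxycycline. Green/red ratio, after filter-overlap correction, defined %Activity; red signal alone was normalised to basal cells and zero luminescence.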
# MCF10A rerep = A quantitative high throughput screen for small molecules that induce DNA re-replication in MCF 10a normal breast cells. MCF 10A DNA re-replication, Hoechst nuclear intensity, 48 h. Potency, µM (titrated, usually from 46.1 µM), for inactives: top-dose activity, positive = re-replication, most hits filed as activators. actives 2.9% (n = 350,000); further: potency means the concentration at half of the fitted maximal effect; % of control where 0% means no effect; nearly all actives have a fitted effect of over 50% in size
# SW480 rerep = A quantitative high throughput screen for small molecules that induce DNA re-replication in SW480 colon adenocarcinoma cells; Potency, µM (top dose mostly 46.1 µM), inactives show at the top dose re-replication activation, most hits filed as activators; SW480 DNA re-replication, Hoechst DNA content imaging, 48 h; actives 1.8% (n = 340,000); AID 624297, 2012; further: potency means the concentration at half of the fitted maximal effect; % of control where 0% means no effect; nearly all actives have a fitted effect of over 55% in size
#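 Hoechst fluorescence of nuclei (405 nm excitation, 500-530 nm emission) measured by plate-scanning imager after 48 hr compound exposure at 37 C; re-replication scored as increased number of nuclei with elevated intensity.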
# Giardia kill = Small Molecules that selectively kill Giardia lamblia: qHTS; activity change, % at 7.66 µM, hits read low; Giardia lamblia trophozoite viability; actives 0.15% (n = 340,000); in the data active means activity change below about -80%; inconclusive means between about -30% and that limit;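 further: parasites exposed to compound for two days anaerobically before the ATP read; on the % scale 0 is the no-effect control and ±100 the full control effect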
#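 Each well holds 100 Giardia trophozoites and compound. After two days (48 hrs) at 37 deg C in anaerobic conditions, ATP is quantified by luminescence.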
# Active calls of the source: *; i = inactive; u = inconclusive; x = not tested or not shown; [ ] = remark or other dose. Unless noted, the call rests on the fitted dose curve; in most records, active means well fitted curve in the direction sought with a large enough effect; inconclusive means small, poorly fitted or top-dose-only effect, or another doubt; inactive means no such curve, though single readings can be large; an effect the other way counts as inactive or inconclusive.
SMILES,Gal4-VP16 FLuc,RORg inh,Chronic BCR inh,MCF10A rerep,SW480 rerep,Giardia kill
Cc1cccc(NC(=S)NNC(=O)c2csc3c2CCCC3)c1,-10%,u,-3%,u,3%,-17
COc1ccccc1C(=O)Nc1cc(Cl)ccc1-n1cncn1,-15%,11µM*,0%,-2%,3%,0
NC(=O)c1nsc(C(=O)N(c2ccc(F)cc2)C(C(=O)NCC2CCCO2)c2c[nH]c3ccccc23)c1N (centres undefined),16µM*,-113%,-1%,21%,0%,-1
CCN1CCN(c2nc3c(C)cccn3c(=O)c2C=C(C#N)C#N)CC1,7%,12%,-11%,-15%,0%,0
CC(C)(O)C#Cc1ccc(C(=O)N2CCCC(CCC(=O)NCc3ccccc3F)C2)cc1 (centres undefined),-9%,-4%,-4%,0%,-6%,-7
Cc1ccccc1/C=N/n1c(COc2ccccc2)n[nH]c1=S,u,4.5µM*,u,3%,-5%,1
CC(=O)c1c(C)[nH]c(C(=O)OCCCCN2C(=O)c3ccccc3C2=O)c1C,8.9µM*,u,13%,18%,14%,8
O=C(CCC(=O)Nc1ccc(F)cc1)N/N=C/c1ccc(O)cc1O,-15%,-38%,u,38%,9.2µM*,7
COC(=O)c1scc(C#N)c1N/N=C(\C#N)S(=O)(=O)c1ccc(Cl)cc1,-28%,u,1%,13µM*,-10%,-1
CCOc1ccc(C(=O)NC(=S)NC2CCCC2)cc1[N+](=O)[O-],16µM*,5µM*,6%,10%,0%,11
Cc1ccc2ccc(C(Nc3cccc(C(F)(F)F)c3)c3cccnc3)c(O)c2n1 (centres undefined),u,7.1µM*,u,-3%,4%,5
CCC(C)[C@H](N)c1cn([C@@H](CCCCN)C(=O)N2CCNCC2)nn1 (some centres undefined),4%,-1%,-1%,-59%,4%,-15
CCn1cc(C(=O)O)c(=O)c2cc(F)c(N3CCN(C(=S)NC(=O)c4ccc(OC)cc4)CC3)cc21,-7%,u,5%,-3%,1%,-11
COc1ccc(NC(=O)O/N=C2/CCCc3ccc(OC)cc32)cc1,2%,-14%,-4%,u,17%,17
CC1CCCN(S(=O)(=O)c2ccc(C(=O)Nc3nnc(-c4ccccc4Cl)o3)cc2)C1 (centres undefined),0.16µM*,0.1µM*,7%,u,u,0
COC(=O)c1ccc2c(=O)[nH]c(CCl)nc2c1,-17%,13µM*,-3%,u,u,-16
COCCCn1c(SCCc2ccccc2)nc2cc(OC)c(OC)cc2c1=N,9%,4%,17%,7.3µM*,-14%,-18
CCOc1ccc(NC(=O)N(Cc2ccc(C)cc2)Cc2ccccn2)cc1,0%,5%,1%,17%,-16%,22
Brc1ccc(-c2cn3ccccc3n2)s1,u,u,u,2%,-3%,u
COC(=O)c1c(NC(=S)NC(=O)c2ccco2)sc2c1CCCC2,u,2.5µM*,5%,6%,17%,17
O=c1[nH]c(-c2ccc(Cl)cc2)nc(=S)[nH]1,5%,2%,u,0%,-2%,3
COCCCNC(=O)/C(C#N)=C/c1c(N2CCN(c3ccccc3)CC2)nc2ccccn2c1=O,-1%,-2%,5%,21µM*,9.2µM*,-5
S=C1NC2(CCCCC2)Nc2ccccc21,u,7.1µM*,-1%,-5%,-22%,-2
C/C(=N\NC(=O)c1ccc(CSc2cccc3cccnc23)cc1)C1CCCCC1,-4%,-21%,-2%,-50%,-41%,-4
CS(=O)(=O)c1cnc2c(-c3ccc(F)cc3)cnn2c1N,-25%,11µM*,5%,2%,-8%,-11
